ZTA DNA inh – blocks Epstein-Barr virus ZTA, an EBNA-1 counter-screen; inhibition, % at 11 µM; ZTA-DNA binding, fluorescence polarization; AID 2234; hit rate 0.15% among 320,000; in the data active = inhibition above about 33%
Target sequence (P03206 whole entry, looked up): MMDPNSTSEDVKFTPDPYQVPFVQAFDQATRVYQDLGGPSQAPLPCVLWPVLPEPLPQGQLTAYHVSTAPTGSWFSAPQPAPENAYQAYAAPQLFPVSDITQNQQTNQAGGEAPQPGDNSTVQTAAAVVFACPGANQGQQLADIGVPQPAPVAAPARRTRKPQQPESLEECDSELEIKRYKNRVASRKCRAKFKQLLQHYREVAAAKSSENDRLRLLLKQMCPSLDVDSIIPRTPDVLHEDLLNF
PP5 inh – PP5 phosphatase inhibitors, primary screen, biochemical, fluorescence | inhibition, % at 6.7 µM | hit rate 0.18% among 320,000 | AID 1987, 2009 | purified PP5c, OMFP substrate fluorescence;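 active = inhibition above the campaign's mean inhibition across all tested compounds plus 3 SD, cut at about 9.5% in these data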;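 also: 0% = DMSO only and 100% = 100 µM cantharidin control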
MsrA inhibitor – bovine MsrA enzyme inhibitors, primary screen, biochemical, absorbance, HTS | purified bovine MsrA, absorbance read-out | hit rate 0.75% among 360,000 | Methionine sulfoxide reductase A (Bos taurus) | inhibition, % at 15.5 µM; in the data active = inhibition above about 4.5%;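 also: 0% = vehicle wells with enzyme and 100% = reference inhibitor wells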
MsrA act – bovine MsrA enzyme activators, primary screen, biochemical, absorbance, HTS; purified bovine MsrA, absorbance read-out; activation, % at 10.6 µM; hit rate 0.3% among 360,000; AID 602163, 2012; in the data active = activation above about 7.5%;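 also: 0% = vehicle and 100% = reference activator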
EBNA-1 inh – EBNA-1 DNA-binding inhibitors, primary screen, biochemical, fluorescence polarization. hit rate 0.34% among 300,000. inhibition, % at 14.8 µM; in the data active = inhibition above about 28%
PP1 inh – PP1-alpha phosphatase inhibitors, primary screen, counter-screen for PP5 inhibitor project, biochemical, fluorescence, OMFP substrate, single point; purified PP1alpha; inhibition, % at 6.7 µM; hit rate 0.9% among 320,000;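 active = inhibition above the mean inhibition of all tested compounds plus 3 SD, computed separately for each screening campaign, cut at about 15% in these data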
Target sequence (P62136 whole entry, looked up): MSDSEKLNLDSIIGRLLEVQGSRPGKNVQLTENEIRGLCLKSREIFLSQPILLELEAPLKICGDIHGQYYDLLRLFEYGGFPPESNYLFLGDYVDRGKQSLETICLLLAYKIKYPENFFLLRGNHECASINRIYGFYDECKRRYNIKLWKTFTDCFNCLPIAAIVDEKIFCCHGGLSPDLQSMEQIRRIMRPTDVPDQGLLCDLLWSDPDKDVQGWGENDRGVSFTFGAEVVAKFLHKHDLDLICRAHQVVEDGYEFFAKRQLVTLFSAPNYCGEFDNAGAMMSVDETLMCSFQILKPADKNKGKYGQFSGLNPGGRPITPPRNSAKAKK
PP5 conf – PP5 phosphatase inhibitors, confirmation, biochemical, fluorescence, human. hit rate 22% among 460. Purified PP5, fluorogenic phosphatase substrate. inhibition, % at 6.7 µM. AID 2331, 2010. shares compounds with PP5 inh; in the data active = inhibition above about 9.5%
PP1 counter 3x – PP1 phosphatase inhibitors, counter-screen for PP5 inhibitor project, biochemical, fluorescence, triplicate; PP1 enzyme, fluorescent phosphatase substrate; hit rate 4% among 460; inhibition, % at 6.7 µM; shares compounds with PP5 inh; AID 2355, 2010; in the data active = inhibition above about 16%
* marks the source's active call; other numbers are inactive results; / = not tested or not shown. Rows were chosen to be rich in hits. Some 2.3% of all compounds tested hit in one or more screens of this group.

SMILES	ZTA DNA inh	PP5 inh	MsrA inhibitor	MsrA act	EBNA-1 inh	PP1 inh	PP5 conf	PP1 counter 3x
CCOC(=O)Nc1ccc2c(COC(=O)CNS(=O)(=O)c3cccc(Br)c3)cc(=O)oc2c1	-3	1	0	-5	7	2	/	/
O=c1[nH]c(C2CCN(S(=O)(=O)Cc3ccccc3)CC2)nc2c1nnn2Cc1ccccc1	11	2	-1	-10	-1	4	/	/
CCCCCCOc1ccc(C(=O)n2cnc(N)n2)cc1	-12	12*	2	-1	-11	7	3	7
O=S(=O)(Nc1ccc(-c2csc(-c3ccccc3)n2)cc1)c1ccc(F)cc1	-1	6	1	-9	4	3	/	/
O=[N+]([O-])c1cccc(S(=O)(=O)[N-]c2nc3ccccc3nc2-n2cc[n+](Cc3ccccc3)c2)c1	7	13*	-1	-7	0	5	-2	2
O=C(Nc1cccnc1)c1ccc2c(c1)C(=O)N(CC1CCCO1)C2=O (stereo unspecified)	2	0	0	2	12	-1	/	/
O=S(=O)([N-]c1nc2ccccc2nc1-n1cc[n+](Cc2ccccc2)c1)c1ccccc1	4	-3	-1	-2	2	-4	/	/
CCCCOc1ccc(C(=O)NCCOc2cccc(OC)c2)cc1	16	9.8*	0	-1	14	-1	-1	-1
Cc1[nH]nc2c1C(c1ccc3c(c1)OCO3)N(Cc1ccccc1)C2=O (stereo unspecified)	/	/	0	/	/	/	/	/
COc1ccc(/C=N/Nc2cc(N(C)C)nc(N(C)C)n2)cc1	11	14*	3	-4	9	-1	43*	10
Cc1ccc(C(=O)NC2(O)C(=O)c3ccccc3C2=O)cc1C	-16	15*	0	1	1	2	41*	4
Nc1ncc(Br)cc1S(=O)(=O)Nc1cc(C(F)(F)F)cc(C(F)(F)F)c1	1	9.6*	1	1	-14	8	5	12
Cc1cc(N2CCNC[C@H]2C)ccc1N1CCN(Cc2ccccc2)[C@H](C)C1	/	/	0	/	/	/	/	/
CCCOc1ccc(N2CC(C(=O)NC3=NCCS3)CC2=O)cc1 (stereo unspecified)	-11	2	0	-9	1	-3	/	/
Cc1ccc(C(=O)NN=Cc2ccc3c(c2)OCO3)cc1	/	/	3	2	/	/	/	/
O=C(CN1C(=O)c2ccccc2C1=O)Nc1cccc(S(=O)(=O)Nc2ccccc2Cl)c1	19	12*	0	-12	-2	-4	-1	1
COc1ccc(OC)c(N(CC(=O)NCc2ccccc2)S(=O)(=O)c2ccc(OC)c(OC)c2)c1	-1	-1	0	-2	-5	-1	/	/
N#Cc1c(NC(=O)c2ccc(Br)o2)n(-c2ccccc2)c2nc3ccccc3nc12	2	11*	0	-5	-11	9	33*	16*
CCn1c(O)c(N=NC(=O)c2ccc(CSc3nncn3C)cc2)c2ccccc21	0	1	3	-5	-7	0	/	/
CN(C)c1cc(N/N=C\c2ccccc2)nc(N(C)C)n1	-11	16*	3	-1	-4	0	38*	7
COCC(C)n1c(-c2ccc3c(c2)NC(=O)CO3)csc1=Nc1ccc(OC(F)F)cc1 (stereo unspecified)	-17	12*	0	-3	0	3	2	3
COc1cc(CNCC2CCCO2)ccc1OCC(N)=O (stereo unspecified)	-5	0	0	-6	-2	3	/	/
COc1ccc(C2=NN(C(=O)CN3CCCCC3)C(c3ccc(OC)cc3)C2)cc1 (stereo unspecified)	-18	17*	0	-1	-16	0	-3	-4
Cc1ccc(NC(=O)c2ccccc2F)cc1S(=O)(=O)N1CCCCCC1	5	11*	-2	-8	2	-3	0	-1
COc1ccc(/C(C)=N/Nc2ccc(C(=O)O)cc2)c(OC)c1	2	0	4	-5	6	-1	/	/
SMILES	ZTA DNA inh	PP5 inh	MsrA inhibitor	MsrA act	EBNA-1 inh	PP1 inh	PP5 conf	PP1 counter 3x
NS(=O)(=O)c1ccc(Nc2nc3ccccc3nc2NS(=O)(=O)c2cccc([N+](=O)[O-])c2)cc1	-8	11*	4	-7	0	7	6	14
O=C(NC1CCN(Cc2ccccc2)CC1)c1ccccc1OCc1ccccc1Cl	11	6	2	-5	-6	2	/	/
CN(CC(=O)Nc1ccccc1Br)C(=O)Cn1[nH]c(=O)c2ccccc2c1=O	-13	-2	1	-6	/	-2	/	/
CCCCNS(=O)(=O)c1ccc(NC(=O)C(Sc2ccccc2)c2ccccc2)cc1 (stereo unspecified)	-6	10*	1	-9	-3	8	4	3
COc1ccc(C(=O)N2CCC3(CC2)NCCc2[nH]cnc23)cc1	10	2	-1	-7	-2	-3	/	/
COC(CNC(=O)c1ccc(CS(=O)(=O)c2ccccc2)o1)OC	-1	14*	0	-5	7	1	-3	-4
CO/N=C(\CCC(=O)O)c1cccs1	3	9.7*	-1	-6	-1	-1	-6	-4
COc1ccc(-c2n[nH]c(C)c2-c2ccc(Cl)cc2)c(O)c1OC	1	10*	0	-1	-7	6	4	5
CC(=O)n1cc(CO)c2ccccc21	4	1	-1	-1	3	-2	/	/
CC(=O)Nc1cccc(/C(C)=N/Nc2ccc(S(=O)(=O)Nc3ccccc3C(=O)O)cc2[N+](=O)[O-])c1	/	/	1	-3	/	/	/	/
O=C(N1CCOCC1)N1CCN(C(c2ccccc2)c2ccccc2)CC1	15	10*	0	0	9	-4	-2	-4
CCCOC(=O)c1ccc(NC(=O)C2C3C=CC(O3)C2C(=O)O)cc1 (stereo unspecified)	-6	21*	0	-4	6	1	0	0
COc1ccc(OCCNC(=O)c2cccc(Oc3ccc(C(F)(F)F)cc3[N+](=O)[O-])c2)cc1	6	10*	1	-1	-2	3	3	-3
O=C(N/N=C/c1c[nH]c2ccccc12)c1cccc(O)c1	4	-2	4	-3	6	-1	/	/
CCOC(=O)C(C(=O)OCC)C1OC(=O)c2cc3c(cc21)C(=O)OC3C(C(=O)OCC)C(=O)OCC (stereo unspecified)	12	0	0	-7	-2	-3	/	/
CCNc1cc2n(c(=O)n1)CCc1cc(OC)c(OC)cc1-2	16	-2	2	-15	5	-1	/	/

Screens deposited in PubChem BioAssay by The Scripps Research Institute Molecular Screening Center.
